This is an account of results in PubChem BioAssay AID1259324 (C. David Weaver Laboratory, Vanderbilt University, 2017).

In all, about 34,000 compounds went through this assay and fewer than 10 were called active.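 Rule for the calls: active = primary screen hit, no activity in plain HEK293 cells, and in GIRK2-only cells above 5% efficacy rising with concentration; inactive = the rest, including fluorescent compounds.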 The list is a sample of the results.

The assay deals with G protein-activated inward rectifier potassium channel 2 (Homo sapiens) (UniProt P48051). The assay can be described thus: GIRK2 activation atop partial GPCR stimulation – cell-based, HEK293, thallium flux, summary (AID 1259324). As to conditions: HEK293 GIRK2/NPY4 cells, thallium flux fluorescence.
Chain of G protein-activated inward rectifier potassium channel 2 (Homo sapiens) (P48051 whole entry, looked up): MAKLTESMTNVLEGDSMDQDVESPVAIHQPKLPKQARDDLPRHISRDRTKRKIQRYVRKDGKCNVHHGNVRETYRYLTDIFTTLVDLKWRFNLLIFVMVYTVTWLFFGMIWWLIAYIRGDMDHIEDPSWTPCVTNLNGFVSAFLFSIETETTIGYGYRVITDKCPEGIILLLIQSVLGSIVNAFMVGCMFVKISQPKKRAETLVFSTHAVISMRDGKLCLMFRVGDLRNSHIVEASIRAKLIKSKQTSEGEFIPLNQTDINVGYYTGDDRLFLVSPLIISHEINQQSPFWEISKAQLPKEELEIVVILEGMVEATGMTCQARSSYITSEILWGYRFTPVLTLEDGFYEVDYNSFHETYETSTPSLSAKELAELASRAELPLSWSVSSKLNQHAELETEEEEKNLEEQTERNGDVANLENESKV
Turning to `CON(C)C(=O)C1CN(C(=O)c2cccs2)C1`, the result was inactive. Take `COc1cn(CC(=O)Nc2ccc3c(c2)OCO3)c(CSc2ncccn2)cc1=O`: the compound was called inactive.

Regarding `CCOC(=O)C1CCN(C(=O)c2csc(Nc3ccccc3)n2)CC1`, the compound was called inactive. With `COc1ccc(CC(=O)NCCOc2ccc(F)cc2)cc1OC`, the outcome was inactive. Regarding `CCOc1ccc2nc(NC(=O)c3ccc(S(=O)(=O)N(C)C)o3)sc2c1`, the outcome was inactive. Consider `O=c1[nH]c(SCc2nc(-c3cccc(C(F)(F)F)c3)no2)nc2ccsc12`, for which the result was inactive. `COc1cc(N2CCN(S(C)(=O)=O)CC2)nc(OC)n1`: the result was inactive. Under `CCC(CO)NC(=O)C(=O)Nc1c2c(nn1-c1ccccc1)CS(=O)(=O)C2` (stereo not given) stands “inactive”; under `CN1CCN(C(CNS(=O)(=O)c2ccc(C(C)(C)C)cc2)c2cccn2C)CC1` (stereo not given), “inactive”; under `COc1cccc(-n2nnnc2SCC(=O)Nc2ccccc2Cl)c1`, “inactive”. Regarding `COc1ccc(Cc2nnc(Nc3cc(C)ccc3C)[nH]c2=O)cc1`, the compound was classed as inactive. For the compound `Cc1cc(=O)n(CC(=O)Nc2ccncc2)cn1`, the compound was classed as inactive.

Consider `CCCCOc1ccc(C(=O)Nc2ccc3c(c2)CCC(=O)N3CCC)cc1`, for which the call was inactive. Regarding `COc1cccc(C(=O)NCC2COC3(CCCCC3)O2)c1OC` (stereo not given), the compound was called inactive. On to `NC(=O)C1CCN(c2oc(-c3ccco3)nc2S(=O)(=O)c2ccc(Cl)cc2)CC1`, for which the compound was classed as inactive.

On to `Cc1nnc(NC(=O)CCn2cnc3c(cnn3-c3ccc(F)cc3)c2=O)s1`, for which the result was inactive. For the compound `O=C(NCC(=O)N1CCOC(c2ccccc2)C1)C(=O)NCc1ccccc1Cl` (stereo not given), the call was inactive.

Regarding `O=C(NCCc1ccc(F)cc1)c1cc(=O)c(OCc2ccccc2)co1`, the outcome was “inactive; active”.

On to `NC(=O)C1Cc2ccccc2N1C(=O)Nc1ccc2c(c1)OCO2` (stereo not given), for which the result was inactive. As to `CCc1nnc(NC(=O)c2nnn(-c3ccc(Cl)cc3)c2C)s1`, the compound was called inactive.

`COc1ccc(NC(=O)C2CCCCC2)cc1N1CCCCC1=O`: the result was inactive. As to `COCCNC(=O)c1ccc(Oc2c(C)oc3cc(OC)ccc3c2=O)cc1`, the result was inactive.

As to `CN(C(=O)c1cccc(F)c1)C1(C)CCS(=O)(=O)C1` (stereo not given), the compound was called inactive. Turning to `Cc1cn2c3c(=O)n(C)c(=O)n(C)c3nc2n1CC(=O)c1ccc(Cl)cc1`, the call was inactive. Then `Cc1cccc(NC(=O)c2ccc3nn(CC(=O)Nc4ccc(C)c(F)c4)c(=O)n3c2)c1`, with “inactive”; and `Cc1cccc(CC(=O)NCC2(c3cccs3)CCCC2)c1`, with “inactive”; and `CS(=O)(=O)N1CCC(CNC(=O)c2ccc(F)c(F)c2)CC1`, with “inactive”. Then `O=C(NCCCN1CCCC1=O)C(=O)Nc1c2c(nn1-c1cccc(Cl)c1)CSC2`, with “inactive”. Take `COc1ccc(S(=O)(=O)NCC(c2ccc(C)cc2)N2CCN(C)CC2)cc1OC` (stereo not given): the result was inactive.

Regarding `Cc1nc(-c2cccs2)c(CCC(=O)N(C)C2CCS(=O)(=O)C2)s1` (stereo not given), the result was inactive.

Consider `CNc1nn(CC(=O)Nc2ccc(C(C)=O)cc2)c(N)c1-c1nc(-c2ccc(C)cc2)no1`, for which the outcome was inactive. On to `Cc1cc(-c2nnc(NC(=O)c3cccc(Oc4ccccc4)c3)o2)n(C)n1`, for which the outcome was “inactive; active”. Take `COCC(C)(O)CNC(=O)Cc1cccc(C)c1` (stereo not given): the result was inactive. Take `CN1CCOc2ccc(NC(=O)C3(c4ccc(F)cc4)CC3)cc2C1=O`: the call was inactive. Then `O=c1oc(-c2ccncc2)nc2c(Cl)cccc12`, with “inactive”; and `O=C(Cn1nc(C2CC2)c2cnn(-c3ccc(F)cc3)c2c1=O)N1CCOCC1`, with “inactive”; and `COC(=O)c1ccc(C(=O)NCCCC(=O)Nc2cccc3cccnc23)cc1`, with “inactive”. Turning to `CN(C)C(=O)C(NC(=O)OC(C)(C)C)c1ccccc1Cl` (stereo not given), the outcome was inactive.

`CC(C)S(=O)(=O)c1ccc(CC(=O)NCc2n[nH]c(=O)c3ccccc23)cc1`: the compound was classed as inactive. In the case of `O=C(c1ccc(N2CCCC2)nn1)N1CCN(C(=O)c2ccco2)CC1`, the outcome was inactive. As for `O=C(c1ccc2c(c1)OCO2)N(Cc1ccsc1)Cc1ccccn1`, the outcome was inactive. Under `CSc1nnc(CNC(=O)C23CC4CC(CC(C4)C2)C3)n1-c1ccccc1` stands “inactive”. Under `Cc1ccc(S(=O)(=O)NCCNc2ccc(Nc3cccc(C)n3)nn2)c(C)c1` stands “inactive”; under `O=c1c2cn[nH]c2nc(SCc2nc(-c3ccccc3)no2)n1-c1ccccc1`, “inactive”.

On to `O=C(Cc1cccc2ccccc12)NCCOc1ccc2c(c1)OCO2`, for which the result was inactive.

Turning to `Cc1cc(C)c2sc(N3CCN(C(=O)C4CCCN(S(C)(=O)=O)C4)CC3)nc2c1` (stereo not given), the result was inactive. As to `COc1cccc(C(=O)Nc2ccc(N3CCCC3=O)c(OC)c2)c1`, the call was inactive. `Cc1ccc(NC(=S)NC(=O)c2ccc(F)cc2)nc1`: the outcome was inactive. Under `Cc1cc(C)n(S(=O)(=O)c2cccc(S(C)(=O)=O)c2)n1` stands “inactive”; under `COc1ccc(-c2cc3c(=O)n(Cc4nc(-c5ccc(OC)cc5OC)no4)ccn3n2)cc1`, “inactive”. On to `CSc1ccccc1C(=O)Nc1nnc(-c2cc(C)nn2C)o1`, for which the outcome was inactive. Take `Cn1c(=O)c2c(nc3n(CC(=O)O)c(-c4ccccc4)cn23)n(C)c1=O`: the compound was classed as inactive. As for `COc1nn(C)cc1-c1nnc(SCC(=O)N2CCCc3ccccc32)n1C`, the result was inactive. Then `Cc1cccc(CS(=O)(=O)NCC2(O)CCc3ccccc32)c1` (stereo not given), with “inactive”. As for `COC(=O)c1ccc(NC(=O)Cn2c(=O)n(C(C)C)c(=O)c3nscc32)cc1`, the outcome was inactive.

Regarding `NS(=O)(=O)c1ccc(NC(=O)c2ccc(=O)n(Cc3ccc(F)cc3)c2)cc1`, the outcome was inactive. Under `CCOC(=O)Cc1csc(NC(=O)c2nc(-c3cnccn3)no2)n1` stands “inactive”. Then `Cc1cccc(Nc2ccc(N3CCN(S(=O)(=O)c4cccs4)CC3)nn2)n1`, with “inactive”; and `COCCNC(=O)CCn1cnc2c(cnn2C(C)(C)C)c1=O`, with “inactive”; and `O=S(=O)(NCC#CCN1CCc2ccccc2C1)c1c(F)cccc1F`, with “inactive”.

On to `Cc1ccc(-c2ccc(=O)n(CCCC(=O)Nc3ccc(S(N)(=O)=O)cc3)n2)cc1`, for which the call was inactive. For `COc1cc(OC)cc(C(=O)N2CCc3cc(S(=O)(=O)NC4CCCC4)ccc32)c1`, the compound was called inactive. Take `Cn1cccc1C(CNS(=O)(=O)c1ccc(F)cc1)N1CCOCC1` (stereo not given): the outcome was inactive.

Consider `Cn1cccc(C(=O)N2CCC(c3nnc(-c4ccco4)s3)CC2)c1=O`, for which the call was inactive. Take `O=C(NCC1(c2cccs2)CCOCC1)Nc1cccc(C(F)(F)F)c1`: the call was inactive. In the case of `CC(=O)c1ccc(S(=O)(=O)N2CCC(c3nnc(C4CC4)o3)CC2)cc1`, the call was inactive. Take `COc1ccc(Cl)cc1N1CC(c2nc(-c3ccccc3C)no2)CC1=O` (stereo not given): the outcome was inactive. Turning to `O=C(NCC(O)c1ccc(C(F)(F)F)cc1)C1(c2cccs2)CCCC1` (stereo not given), the compound was called inactive.

With `COC(=O)c1c2c(nc3c1c(-c1ccccc1)nn3C1CCS(=O)(=O)C1)CCC2` (stereo not given), the outcome was inactive. Take `Cc1ccc(-n2ccnc2N2CCN(C(=O)c3cccs3)CC2)cc1`: the call was inactive. Then `COc1ccc(Cl)cc1C(=O)NCCNc1cc(-n2ccnc2C)ncn1`, with “inactive”; and `COc1ccc(CCNC(=O)Nc2cc(N3CCCS3(=O)=O)ccc2C)cc1`, with “inactive”; and `Cn1c(=O)c2cc(C(=O)NC3CCCCCC3)sc2n(C)c1=O`, with “inactive”. Under `O=C(C1CC=CCC1)N1CCN(CCn2ccnc2)CC1` (stereo not given) stands “inactive”; under `COc1ccccc1C1(CNC(=O)Cc2ccc(F)cc2)CCOCC1`, “inactive”; under `CCOc1ccc(NC(=O)NCCCn2nc(-c3ccncc3)ccc2=O)cc1`, “inactive; active”.

In the case of `CCC(=O)Nc1ccc(SCC(=O)NCC2CCCO2)nn1` (stereo not given), the outcome was inactive. Consider `CCOC(=O)N1CCN(C(c2ccccc2F)c2sc3nc(CC)nn3c2O)CC1` (stereo not given), for which the compound was called inactive.

As to `COc1ccc(C)cc1S(=O)(=O)NCC(c1ccc(F)cc1)N1CCN(C)CC1` (stereo not given), the compound was called inactive. `COc1ccc(NC(=O)N2CCN(c3cc(OC)nc(OC)n3)CC2)cc1`: the outcome was inactive.

For `COc1coc(C(=O)Nc2ccc(C(N)=O)cc2)cc1=O`, the result was inactive.

`COc1ccc(NC(=O)Cn2cc(OC)c(=O)cc2CSc2nccc(C)n2)cc1`: the compound was classed as inactive.

As to `CCOc1ccc(-c2cc(=O)n(CC(=O)Nc3ccccc3F)cn2)cc1`, the result was inactive. Turning to `CC(C)(C)C(=O)N1CCc2ccc(NS(=O)(=O)c3ccc(Cl)s3)cc21`, the outcome was inactive. With `CCOc1ccc2ccccc2c1C(=O)N1CCN(c2ncnc3c2nnn3C)CC1`, the call was inactive.

As to `O=C(Cc1ccc(-c2ccccc2)cc1)NCC1CCN(Cc2ccco2)CC1`, the result was inactive.

`COc1ccccc1CCNC(=O)Cc1csc(NC(=O)C2CCC(=O)N2)n1` (stereo not given): the compound was called inactive. As for `Cc1cc(C(=O)Nc2nc(-c3cccs3)cs2)on1`, the outcome was “inactive; active”. For `O=C(CCCS(=O)(=O)c1ccccc1)Nc1nc2c(F)cccc2s1`, the compound was classed as inactive.

As for `O=C(Cc1cc(-c2ccc(F)cc2)on1)N1CCc2ccccc21`, the result was inactive.

With `O=C(c1cccs1)N1CCc2ccc(NS(=O)(=O)Cc3cccc(Cl)c3)cc21`, the result was inactive. On to `Cc1c(C(=O)NCc2ccccc2Cl)nnn1-c1ccc(F)cc1`, for which the outcome was inactive. As to `Cc1cccc(NC(=O)c2cc(-c3ccco3)nc3c2c(C)nn3C2CCS(=O)(=O)C2)c1` (stereo not given), the call was inactive. For `O=C(C1CCCCC1)N(CCN1CCOCC1)c1nc2c(Cl)cccc2s1`, the outcome was inactive.

Regarding `O=C(NCCC1=CCCCC1)C(=O)NCc1nc(-c2ccccc2)no1`, the call was inactive.
